Inconclusive results are not listed. Activity calls are given as the source filed them. Rule for the calls, unless noted: active = hit-call score of the fitted dose curve at least 0.9, where 1 is the maximum; inconclusive = response in the unintended direction; inactive = score below 0.9.

For 9 compounds, outcome and AC50 results are on record in PubChem BioAssay (EPA / NIEHS).

Assay [1] in a line: ATG_TAL_CIS: Attagene CIS-FACTORIAL HepG2 Assay for human TAL Basal Promoter (AID 2282966; active = hit-call score of the fitted dose curve at least 0.9, where 1 is the maximum; inactive = score below 0.9;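 note: background control endpoint measuring basal TAL promoter reporter mRNA not a specific factor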). To be noted: HepG2 Attagene cis-factorial TAL promoter reporter; actives raise or lower the signal. Summed up:
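Basal-promoter background-control endpoint from a multiplexed HepG2 reporter panel. Cells were exposed 24 h, then reporter mRNA was read by RT-PCR/CE fluorescence and fitted in both directions relative to DMSO.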

Assay [2] is described as follows: ATG_TGFb_CIS: Attagene CIS-FACTORIAL HepG2 Assay for human Transforming Growth Factor (TGF) (AID 2282967; active = hit-call score of the fitted dose curve at least 0.9, where 1 is the maximum; inactive = score below 0.9). As to conditions: HepG2 Attagene CIS TGFb reporter, mRNA transcription; actives raise or lower the signal. Summed up: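 HepG2 cells transiently transfected with cis-promoter-driven multiplexed reporter units; 24 h compound exposure. Reporter mRNA measured by RT-PCR, 6-FAM labeling, HpaI digestion and capillary electrophoresis; bidirectional fit versus DMSO baseline.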

Assay [3] in a line: ATG_VDRE_CIS: Attagene CIS-FACTORIAL HepG2 Assay for human Vitamin D Receptor Element (VDRE) (AID 2282968; active = hit-call score of the fitted dose curve at least 0.9, where 1 is the maximum; inactive = score below 0.9). As to conditions: HepG2 VDRE cis-reporter transcription, actives raise or lower the signal. Summed up: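 Compounds were applied for 24 h to HepG2 cells transfected with promoter-regulated reporter units. Total RNA was reverse-transcribed, and reporter amplicons were fluorescently labelled and sized by capillary electrophoresis.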

In assay [4] the target is Estrogen receptor (Homo sapiens) (UniProt P03372). As to the kind of experiment: ATG_ERa_TRANS: Attagene TRANS-FACTORIAL HepG2 Assay for human Estrogen Receptor alpha (ERa) (AID 2282970). To be noted: HepG2 Attagene TRANS ERa GAL4 reporter, mRNA. The essentials: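 Gal4-fusion ERa transactivation, measured as reporter transcript level in transiently transfected HepG2 cells. Exposure 24 h; RT-PCR plus capillary electrophoresis with fluorescence detection.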

For assay [5], the target named is X-box-binding protein 1 (Homo sapiens) (UniProt P17861). The experiment in a line: ATG_Xbp1_CIS: Attagene CIS-FACTORIAL HepG2 Assay for human X-box Binding Protein 1 (XBP1) (AID 2282972; active = hit-call score of the fitted dose curve at least 0.9, where 1 is the maximum; inactive = score below 0.9). To be noted: HepG2 XBP1 cis-element reporter, Attagene multiplex; actives raise or lower the signal. Summed up:
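Human hepatoma HepG2, cis-element reporter system, 24 h treatment; mRNA quantified by RT-PCR/CE fluorescence; fit relative to DMSO.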

The nature of assay [6]: ATG_M_19_TRANS: Attagene TRANS-FACTORIAL HepG2 Assay for M19 Transcription Factor (Internal Marker) (AID 2282974). As to conditions: HepG2 Attagene TRANS-FACTORIAL M19 internal marker reporter. The essentials: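 Reporter mRNA induction was measured in transfected HepG2 cells 24 h after dosing. Endpoint fitted upward relative to DMSO and serves as a background control within the multiplexed TRANS panel.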

Assay [7] can be described thus: ATG_GAL4_TRANS: Attagene TRANS-FACTORIAL HepG2 Assay for GAL4 (Internal Marker) (AID 2282976). As to conditions: HepG2 Attagene TRANS GAL4 internal marker reporter. Summed up:
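Background-control readout: GAL4-UAS reporter transcript in transiently transfected HepG2 cells after 24 h compound exposure. Measured by RT-PCR, 6-FAM primer extension, HpaI digest and capillary electrophoresis; gain-of-signal fit versus DMSO.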

The target in assay [8] is Oxysterols receptor LXR-alpha (Homo sapiens) (UniProt Q13133). The experiment in a line: ATG_LXRa_TRANS: Attagene TRANS-FACTORIAL HepG2 Assay for human Liver X Receptor alpha (LXRa) (AID 2282980). As to conditions: HepG2 Attagene TRANS reporter, LXRa transactivation. The essentials:
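HepG2 cells transiently transfected with GAL4-UAS reporter units for chimeric NR-Gal4 proteins, exposed to chemicals for 24 h. Reporter mRNA quantified by RT-PCR and capillary electrophoresis; gain of signal fitted relative to DMSO.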

In assay [9] the target is Oxysterols receptor LXR-beta (Homo sapiens) (UniProt P55055). As to the kind of experiment: ATG_LXRb_TRANS: Attagene TRANS-FACTORIAL HepG2 Assay for human Liver X Receptor beta (LXRb) (AID 2282981). As to conditions: HepG2 Attagene TRANS GAL4-LXRb reporter, mRNA. The essentials:
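Multiplexed reporter assay, HepG2, 24 h dosing. Fluorescence of labelled RT-PCR products after capillary electrophoresis gives transcript level; positive fitting direction relative to DMSO.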

Assay [10] can be described thus: ATG_M_32_TRANS: Attagene TRANS-FACTORIAL HepG2 Assay for M32 Transcription Factor (Internal Marker) (AID 2282984). To be noted: HepG2 Attagene TRANS M32 internal marker reporter. The essentials: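 Internal-marker readout from a multiplexed transcription reporter panel. HepG2 cells were transfected with GAL4-UAS reporter units, treated 24 hours, and reporter transcript levels determined by fluorescence after RT-PCR and capillary separation.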

The target of assay [11] is Nuclear receptor subfamily 4 group A member 2 (Homo sapiens) (UniProt P43354). As to the kind of experiment: ATG_NURR1_TRANS: Attagene TRANS-FACTORIAL HepG2 Assay for human Nuclear Receptor Related Protein 1 (NURR1) (AID 2282985). To be noted: HepG2 Attagene TRANS reporter, mRNA readout. Summed up: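 Endpoint: reporter mRNA increase relative to DMSO. HepG2 cells transfected with reporter units, treated 24 h; RNA processed by RT-PCR, labelling, HpaI digestion and capillary electrophoresis.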

Assay [12] deals with Transcriptional activator Myb (Homo sapiens) (UniProt P10242). The experiment in a line: ATG_Myb_CIS: Attagene CIS-FACTORIAL HepG2 Assay for human Myeloblastosis (Myb) Proto-Oncogene Transcription Factor (AID 2282986; active = hit-call score of the fitted dose curve at least 0.9, where 1 is the maximum; inactive = score below 0.9). As to conditions: HepG2 Attagene CIS-FACTORIAL Myb reporter transcription; actives raise or lower the signal. The essentials:
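Transiently transfected HepG2 cells, treated 24 h. Reporter mRNA quantified by RT-PCR/capillary electrophoresis; bidirectional fit relative to DMSO.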

The target in assay [13] is Nuclear respiratory factor 1 (Homo sapiens) (UniProt Q16656). As to the kind of experiment: ATG_NRF1_CIS: Attagene CIS-FACTORIAL HepG2 Assay for human Nuclear Respiratory Factor 1 (NRF1) Orphan Gene (AID 2282987; active = hit-call score of the fitted dose curve at least 0.9, where 1 is the maximum; inactive = score below 0.9). To be noted: HepG2 NRF1 cis-element reporter, Attagene multiplex; actives raise or lower the signal. Summed up:
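Cells (HepG2, transient MRTU transfection) are exposed to compound for 24 h, then RNA isolated and reporter mRNA amplified and fluorescently labelled. Fragments are separated by capillary electrophoresis; signal change is fitted bidirectionally relative to DMSO.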

For assay [14], the target named is Glucocorticoid receptor (Homo sapiens) (UniProt P04150). The experiment in a line: ATG_GR_TRANS: Attagene TRANS-FACTORIAL HepG2 Assay for human Glucocorticoid Receptor (GR) (AID 2282978).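 Note: activators score as hits since higher reporter transcript over DMSO is fitted.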 To be noted: HepG2 Attagene TRANS GR reporter, mRNA transcription. The essentials:
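Reporter transcript levels, detected by fluorescence after RT-PCR and capillary electrophoresis, served as the endpoint. HepG2 cells bearing transfected GAL4-UAS reporters responsive to NR-GAL4 chimeras were incubated with compound 24 h; DMSO defined baseline.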

Assay [15] has as its target Hepatocyte nuclear factor 4-alpha (Homo sapiens) (UniProt P41235). As to the kind of experiment: ATG_HNF4a_TRANS: Attagene TRANS-FACTORIAL HepG2 Assay for human Hepatocyte Nuclear Factor 4 alpha (HNF4a) (AID 2282982). To be noted: HepG2 HNF4a transactivation reporter, mRNA readout. Summed up: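 Endpoint reflects transcriptional activation of a GAL4-UAS reporter by an HNF4a-GAL4 chimera in transfected HepG2 cells, 24 h post-dosing. Fluorescence from RT-PCR products separated by capillary electrophoresis; DMSO baseline.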

Assay [16] is described as follows: ATG_M_06_TRANS: Attagene TRANS-FACTORIAL HepG2 Assay for M06 Transcription Factor (Internal Marker) (AID 2282983). As to conditions: HepG2 Attagene TRANS M06 internal marker reporter. Summed up: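 mRNA levels of a reporter transcript, quantified as FAM fluorescence on capillary electrophoresis, served as readout. HepG2 cells expressing exogenous GAL4-chimera reporter constructs were exposed for 24 h. Gain of signal over DMSO was evaluated.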

Assay [17] has as its target Estrogen-related receptor gamma (Homo sapiens) (UniProt P62508). As to the kind of experiment: ATG_ERRg_TRANS: Attagene TRANS-FACTORIAL HepG2 Assay for human Estrogen-Related Receptor gamma (ERRg) (AID 2282977).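 Note: hits increase reporter signal over DMSO so potencies reflect activators.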 To be noted: HepG2 Attagene TRANS reporter, ERRg transactivation. Summed up:
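Exogenous NR-Gal4 chimera activity measured as reporter transcript induction after 24 h in transiently transfected HepG2 cells. RNA reverse-transcribed, PCR-amplified, 6-FAM-labelled and resolved by capillary electrophoresis; increase over DMSO baseline.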

For assay [18], the target named is Steroid hormone receptor ERR1 (Homo sapiens) (UniProt P11474). As to the kind of experiment: ATG_ERRa_TRANS: Attagene TRANS-FACTORIAL HepG2 Assay for human Estrogen-Related Receptor alpha (ERRa) (AID 2282971). To be noted: HepG2 Attagene TRANS reporter, ERRa transactivation. Summed up:
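HepG2 cells transiently transfected with GAL4-UAS reporter units and chimeric NR-Gal4 constructs; after 24 hour compound incubation, reporter mRNA quantified by RT-PCR, fluorescent labelling and capillary electrophoresis, gain of signal versus DMSO.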

Sequence of Transcriptional activator Myb (Homo sapiens) (P10242 whole entry, looked up): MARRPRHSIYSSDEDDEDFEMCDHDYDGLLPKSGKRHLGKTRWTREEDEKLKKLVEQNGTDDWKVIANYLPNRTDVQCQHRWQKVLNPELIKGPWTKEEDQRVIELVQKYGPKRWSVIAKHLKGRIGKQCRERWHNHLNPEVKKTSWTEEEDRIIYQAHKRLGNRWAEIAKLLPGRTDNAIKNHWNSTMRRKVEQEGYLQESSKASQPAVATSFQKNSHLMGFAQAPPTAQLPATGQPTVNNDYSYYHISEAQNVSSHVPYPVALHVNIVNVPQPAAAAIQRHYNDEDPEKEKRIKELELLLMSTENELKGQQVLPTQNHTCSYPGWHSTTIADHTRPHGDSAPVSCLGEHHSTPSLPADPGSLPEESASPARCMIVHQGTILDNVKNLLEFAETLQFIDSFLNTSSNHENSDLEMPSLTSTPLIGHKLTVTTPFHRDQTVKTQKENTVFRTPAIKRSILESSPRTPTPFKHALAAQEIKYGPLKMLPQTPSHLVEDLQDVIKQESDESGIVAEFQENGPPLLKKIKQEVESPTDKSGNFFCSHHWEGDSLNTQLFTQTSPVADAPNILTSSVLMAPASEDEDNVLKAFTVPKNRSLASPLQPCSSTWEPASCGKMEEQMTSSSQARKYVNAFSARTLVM
Sequence of Oxysterols receptor LXR-alpha (Homo sapiens) (Q13133 whole entry, looked up, the tested form may be a part): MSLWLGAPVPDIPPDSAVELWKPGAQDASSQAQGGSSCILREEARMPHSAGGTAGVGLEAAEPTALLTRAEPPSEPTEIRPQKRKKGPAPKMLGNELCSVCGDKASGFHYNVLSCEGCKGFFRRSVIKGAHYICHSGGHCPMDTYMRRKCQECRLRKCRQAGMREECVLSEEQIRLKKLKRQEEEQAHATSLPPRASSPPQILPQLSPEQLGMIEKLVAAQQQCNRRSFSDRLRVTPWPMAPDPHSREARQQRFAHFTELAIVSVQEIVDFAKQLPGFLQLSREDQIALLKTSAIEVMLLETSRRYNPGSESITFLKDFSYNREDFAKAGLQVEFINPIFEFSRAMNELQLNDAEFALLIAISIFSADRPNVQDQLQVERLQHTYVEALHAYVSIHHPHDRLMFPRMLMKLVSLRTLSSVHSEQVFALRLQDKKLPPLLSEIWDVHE
Sequence of Oxysterols receptor LXR-beta (Homo sapiens) (P55055 whole entry, looked up, the tested form may be a part): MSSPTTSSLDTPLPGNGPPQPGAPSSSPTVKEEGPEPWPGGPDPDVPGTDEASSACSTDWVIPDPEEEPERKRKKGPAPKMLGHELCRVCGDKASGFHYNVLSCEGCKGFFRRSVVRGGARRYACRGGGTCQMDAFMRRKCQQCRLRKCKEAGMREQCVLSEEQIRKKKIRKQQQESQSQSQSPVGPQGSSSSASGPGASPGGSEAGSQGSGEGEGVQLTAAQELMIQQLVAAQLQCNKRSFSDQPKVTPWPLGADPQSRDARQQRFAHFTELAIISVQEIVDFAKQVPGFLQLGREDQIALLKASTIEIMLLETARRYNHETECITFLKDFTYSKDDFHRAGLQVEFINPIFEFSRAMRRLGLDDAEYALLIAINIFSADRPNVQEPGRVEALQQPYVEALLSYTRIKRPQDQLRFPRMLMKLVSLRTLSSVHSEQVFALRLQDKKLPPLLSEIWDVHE
Sequence of Estrogen receptor (Homo sapiens) (P03372 whole entry, looked up, the tested form may be a part): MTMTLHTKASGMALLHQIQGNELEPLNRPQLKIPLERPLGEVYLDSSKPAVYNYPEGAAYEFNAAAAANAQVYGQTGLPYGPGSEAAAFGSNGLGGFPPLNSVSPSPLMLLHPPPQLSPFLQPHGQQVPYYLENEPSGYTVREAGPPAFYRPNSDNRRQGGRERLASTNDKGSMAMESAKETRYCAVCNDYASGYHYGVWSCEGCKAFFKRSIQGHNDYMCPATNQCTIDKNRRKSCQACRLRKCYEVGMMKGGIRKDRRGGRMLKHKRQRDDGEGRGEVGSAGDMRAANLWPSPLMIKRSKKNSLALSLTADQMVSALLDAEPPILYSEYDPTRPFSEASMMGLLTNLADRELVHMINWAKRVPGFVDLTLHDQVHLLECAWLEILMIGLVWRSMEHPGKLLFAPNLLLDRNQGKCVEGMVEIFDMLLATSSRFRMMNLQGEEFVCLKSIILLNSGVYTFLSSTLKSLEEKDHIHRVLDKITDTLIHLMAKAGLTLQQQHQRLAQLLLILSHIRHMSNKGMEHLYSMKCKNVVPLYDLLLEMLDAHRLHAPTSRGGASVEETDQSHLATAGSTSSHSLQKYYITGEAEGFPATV
Sequence of Nuclear receptor subfamily 4 group A member 2 (Homo sapiens) (P43354 whole entry, looked up): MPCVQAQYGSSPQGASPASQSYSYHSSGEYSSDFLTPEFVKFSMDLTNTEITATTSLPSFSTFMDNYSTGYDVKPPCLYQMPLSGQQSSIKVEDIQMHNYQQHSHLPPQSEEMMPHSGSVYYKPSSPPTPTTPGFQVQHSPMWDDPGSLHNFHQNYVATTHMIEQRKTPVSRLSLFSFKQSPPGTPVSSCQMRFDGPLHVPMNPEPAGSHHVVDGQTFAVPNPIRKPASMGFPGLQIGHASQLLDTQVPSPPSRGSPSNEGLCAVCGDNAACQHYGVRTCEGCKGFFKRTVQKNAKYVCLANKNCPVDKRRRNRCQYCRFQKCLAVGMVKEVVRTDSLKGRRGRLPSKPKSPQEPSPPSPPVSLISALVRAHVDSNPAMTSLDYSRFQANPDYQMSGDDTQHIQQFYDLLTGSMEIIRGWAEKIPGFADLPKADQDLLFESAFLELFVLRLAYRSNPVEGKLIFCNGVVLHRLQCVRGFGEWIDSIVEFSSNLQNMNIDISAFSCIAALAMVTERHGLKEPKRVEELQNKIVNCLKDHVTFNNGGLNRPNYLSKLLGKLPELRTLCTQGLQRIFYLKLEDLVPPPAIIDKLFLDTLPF
Sequence of Glucocorticoid receptor (Homo sapiens) (P04150 whole entry, looked up, the tested form may be a part): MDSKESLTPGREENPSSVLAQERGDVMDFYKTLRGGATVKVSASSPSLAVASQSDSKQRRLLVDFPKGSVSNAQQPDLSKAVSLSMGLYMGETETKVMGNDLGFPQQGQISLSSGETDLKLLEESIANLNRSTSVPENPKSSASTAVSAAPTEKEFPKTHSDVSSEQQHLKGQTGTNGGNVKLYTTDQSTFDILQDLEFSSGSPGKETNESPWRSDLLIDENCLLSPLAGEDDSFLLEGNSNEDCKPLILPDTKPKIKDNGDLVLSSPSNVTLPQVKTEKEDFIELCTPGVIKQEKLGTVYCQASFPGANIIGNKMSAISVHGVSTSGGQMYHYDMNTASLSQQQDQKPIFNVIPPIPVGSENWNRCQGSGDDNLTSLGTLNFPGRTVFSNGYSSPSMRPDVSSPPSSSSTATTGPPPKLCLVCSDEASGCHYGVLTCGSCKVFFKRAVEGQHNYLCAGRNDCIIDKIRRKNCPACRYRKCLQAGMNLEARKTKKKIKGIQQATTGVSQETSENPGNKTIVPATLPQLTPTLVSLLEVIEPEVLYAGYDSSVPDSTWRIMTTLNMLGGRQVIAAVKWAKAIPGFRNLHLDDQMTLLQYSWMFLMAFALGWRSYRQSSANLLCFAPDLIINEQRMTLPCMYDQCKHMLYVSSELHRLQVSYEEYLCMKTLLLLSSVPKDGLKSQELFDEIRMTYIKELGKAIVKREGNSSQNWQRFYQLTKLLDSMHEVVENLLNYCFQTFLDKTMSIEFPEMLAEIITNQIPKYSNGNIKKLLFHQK
Sequence of Nuclear respiratory factor 1 (Homo sapiens) (Q16656 whole entry, looked up, the tested form may be a part): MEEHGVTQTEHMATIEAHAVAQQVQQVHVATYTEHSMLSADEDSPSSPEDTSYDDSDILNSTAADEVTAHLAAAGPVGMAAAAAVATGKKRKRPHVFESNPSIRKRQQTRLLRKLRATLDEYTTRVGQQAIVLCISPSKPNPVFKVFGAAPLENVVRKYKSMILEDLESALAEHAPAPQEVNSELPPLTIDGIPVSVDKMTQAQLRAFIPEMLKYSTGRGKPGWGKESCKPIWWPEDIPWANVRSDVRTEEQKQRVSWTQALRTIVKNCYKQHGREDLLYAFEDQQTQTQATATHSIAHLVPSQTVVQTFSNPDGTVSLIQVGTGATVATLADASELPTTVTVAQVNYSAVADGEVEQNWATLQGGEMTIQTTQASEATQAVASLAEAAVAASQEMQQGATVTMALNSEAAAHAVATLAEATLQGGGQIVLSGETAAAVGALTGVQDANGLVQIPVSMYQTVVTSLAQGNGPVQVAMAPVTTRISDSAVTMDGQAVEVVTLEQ
Sequence of X-box-binding protein 1 (Homo sapiens) (P17861 whole entry, looked up): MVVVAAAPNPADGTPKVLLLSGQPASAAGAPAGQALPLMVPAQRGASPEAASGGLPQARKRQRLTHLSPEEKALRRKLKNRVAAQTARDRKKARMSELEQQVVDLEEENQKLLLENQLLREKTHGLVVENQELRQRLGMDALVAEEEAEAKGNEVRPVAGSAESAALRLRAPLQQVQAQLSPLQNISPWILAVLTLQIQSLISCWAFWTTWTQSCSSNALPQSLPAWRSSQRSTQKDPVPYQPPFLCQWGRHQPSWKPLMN
Sequence of Hepatocyte nuclear factor 4-alpha (Homo sapiens) (P41235 whole entry, looked up, the tested form may be a part): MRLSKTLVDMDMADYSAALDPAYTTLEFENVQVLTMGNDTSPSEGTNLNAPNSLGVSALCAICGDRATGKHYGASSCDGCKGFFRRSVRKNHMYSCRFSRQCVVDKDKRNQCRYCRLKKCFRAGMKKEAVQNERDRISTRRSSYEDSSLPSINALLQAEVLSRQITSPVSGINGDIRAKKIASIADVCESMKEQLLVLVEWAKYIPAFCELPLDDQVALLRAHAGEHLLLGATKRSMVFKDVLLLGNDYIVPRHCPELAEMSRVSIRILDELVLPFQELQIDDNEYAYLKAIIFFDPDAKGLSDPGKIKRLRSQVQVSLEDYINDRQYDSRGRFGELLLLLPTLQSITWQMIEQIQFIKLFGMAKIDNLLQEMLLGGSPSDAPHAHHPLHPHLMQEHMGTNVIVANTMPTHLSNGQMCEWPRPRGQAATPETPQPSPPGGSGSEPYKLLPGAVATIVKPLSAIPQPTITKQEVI

The term AC50 denotes the concentration giving half of the maximal activity seen. On to `CC(=O)OCC(=O)[C@@]12N=C(C)O[C@@H]1C[C@H]1[C@@H]3CCC4=CC(=O)C=C[C@]4(C)[C@H]3[C@@H](O)C[C@@]12C`, for which the result in assay [1], in assay [2], in assay [4], in assay [5], in assay [6] and in [7] was inactive. The call in assay [8], in assay [9], in [10], in assay [12] and in [13] was inactive. For the same compound, the AC50 in assay [3] is 25 µM (active); in [11], 17.1 µM (active).

As for `CCC(CO)CO`, the outcome in [1], in assay [2], in assay [3], in [4], in [5] and in assay [6] was inactive. In addition, the compound was classed as inactive in assay [7], in assay [14], in [9], in assay [15], in assay [10] and in [11]. Besides, the compound was called inactive in [12] and in assay [13].

`O=C1c2ccccc2C(=O)C1c1nc2ccccc2c(Br)c1O`: the compound was classed as inactive in [1], in assay [4], in assay [5], in [6], in assay [7] and in assay [14]. In addition, the result in assay [8], in assay [9], in [15], in [10], in [11] and in [12] was inactive. Moreover, the call in [13] was inactive. The AC50 was 100 µM (active) in assay [2] and 17.2 µM (active) in assay [3].

As for `CCCCCCCC/C=C\CCCCCCCC(=O)OCCO`, the outcome in [1], in assay [2], in assay [3], in [4], in [5] and in assay [6] was inactive. The compound was classed as inactive in [14], in [15], in [16], in assay [10], in [11] and in assay [12]. The compound was classed as inactive in assay [13].

In the case of `S=C(NC1CCCCC1)NC1CCCCC1`, the outcome in assay [1], in assay [2], in assay [3], in assay [4], in [5] and in [6] was inactive. The result in assay [17], in assay [8], in assay [15], in assay [10], in [11] and in assay [12] was inactive.

As to `OCCc1ccncc1`, the outcome in [1], in [2], in assay [3], in assay [4], in assay [18] and in assay [5] was inactive. For the same compound, the compound was called inactive in assay [7], in [8], in assay [15], in assay [16] and in assay [13].

With `CC(=O)OC(C)C`, the outcome in assay [1], in assay [2], in assay [3], in assay [4], in assay [5] and in assay [14] was inactive. Moreover, the call in assay [8], in [16], in [11], in assay [12] and in assay [13] was inactive.

For `N[C@H]1C(O)O[C@H](CO)[C@H](O)[C@@H]1O` (stereo partly drawn), the outcome in assay [1], in assay [2], in [3], in assay [4], in [5] and in [6] was inactive. The result in [17], in assay [8], in assay [9], in assay [16] and in assay [13] was inactive.

On to `CC1(C)O[C@@H]2C[C@H]3[C@@H]4C[C@H](F)C5=CC(=O)CC[C@]5(C)[C@H]4[C@@H](O)C[C@]3(C)[C@]2(C(=O)CO)O1`, for which the outcome in assay [1], in assay [2], in assay [3], in [4], in assay [5] and in [8] was inactive. For the same compound, the compound was classed as inactive in assay [9], in assay [16], in assay [10], in [11], in [12] and in [13]. In addition, the half-maximal activity concentration (AC50) in assay [14] is 0.0728 µM (active).
